Results published in PubChem BioAssay AID1159580 (chemical genetic matrix, 2015).
Where “and” joins values, the source holds several entries; their conditions need not be identical. Equal entries are not always repeated. Hit rate of the full screen: of about 5,500 compounds, about 2,000 (36%) were called active. Inconclusive results (about 18%) are left out. No stated cut-off is given here; in the data, active means normalized growth mostly below about 0.91 (no sharp cut-off); inconclusive means no clear call, values can overlap the other calls; inactive means mostly above about 0.92. This is one part of the list.

Experiment: chemical genetic growth profiling, strain panel (AID 1159580);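 further: tested at 20 µM; growth read once vehicle control cultures reached saturation at 30 °C; 1 = growth at the plate median or of vehicle wells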
Details: S. cerevisiae deletion strains, growth OD

Measured: normalized growth

Cn1c(=O)c2[nH]c(C3CCCC3)nc2n(C)c1=O
inactive: locus YAL013W, strain DEP1, stronger effect = lower value 1.01 | locus YAL021C, strain ccr4, stronger effect = lower value 0.989 | locus YAL026C, strain drs2, stronger effect = lower value 0.997 | locus YAL030W, strain snc1, stronger effect = lower value 0.99 | locus YAL040C, strain CLN3, stronger effect = lower value 0.977 | locus YBL061C, strain skt5, stronger effect = lower value 0.996 | locus YBR009C, strain hhf1, stronger effect = lower value 0.99 | locus YBR021W, strain FUR4, stronger effect = lower value 1.02 | locus YBR023C, strain chs3, stronger effect = lower value 0.996 | locus YBR171W, strain sec66, stronger effect = lower value 1.01 | locus YBR229C, strain ROT2, stronger effect = lower value 1.01 | locus YBR231C, strain swc5, stronger effect = lower value 0.997 | locus YBR279W, strain paf1, stronger effect = lower value 0.992 | locus YCL011C, strain gbp2, stronger effect = lower value 0.999 | locus YCL016C, strain dcc1, stronger effect = lower value 0.992 | locus YCL029C, strain bik1, stronger effect = lower value 0.994 | locus YCL061C, strain MRC1 (second series), stronger effect = lower value 0.985 | locus YCL061C, strain MRC1, stronger effect = lower value 0.993 | locus YCL069W, strain vba3, stronger effect = lower value 0.992 | locus YCR088W, strain abp1, stronger effect = lower value 1 | locus YDL005C, strain med2, stronger effect = lower value 0.982 | locus YDL035C, strain GPR1, stronger effect = lower value 1.01 | locus YDL040C, strain nat1, stronger effect = lower value 0.998 | locus YDL074C, strain BRE1, stronger effect = lower value 1.03 | locus YDL101C, strain DUN1, stronger effect = lower value 1.02 | locus YDL134C, strain PPH21, stronger effect = lower value 1.01 | locus YDL185W, strain tfp1, stronger effect = lower value 1.01 | locus YDL192W, strain arf1, stronger effect = lower value 1 | locus YDR001C, strain nth1, stronger effect = lower value 1 | locus YDR069C, strain doa4, stronger effect = lower value 0.979 | locus YDR101C, strain arx1, stronger effect = lower value 0.985 | locus YDR137W, strain rgp1, stronger effect = lower value 1 | locus YDR150W, strain NUM1, stronger effect = lower value 1.02 and 0.999 | locus YDR159W, strain sac3, stronger effect = lower value 0.989 | locus YDR162C, strain NBP2, stronger effect = lower value 1.02 | locus YDR195W, strain ref2 0.944 | locus YDR297W, strain sur2, stronger effect = lower value 0.991 | locus YDR318W, strain mcm21, stronger effect = lower value 0.986 | locus YDR334W, strain swr1, stronger effect = lower value 0.997 | locus YDR335W, strain msn5, stronger effect = lower value 0.995 | locus YDR363W, strain ESC2, stronger effect = lower value 1.03 | locus YDR388W, stronger effect = lower value 0.995 | locus YDR392W, strain spt3, stronger effect = lower value 0.85 | locus YDR502C, strain sam2, stronger effect = lower value 1.01 | locus YEL003W, strain gim4, stronger effect = lower value 1 | locus YEL037C, strain rad23, stronger effect = lower value 1 | locus YEL061C, strain CIN8 (second series), stronger effect = lower value 1.01 | locus YEL061C, strain CIN8, stronger effect = lower value 1.01 | locus YER002W, strain NOP16, stronger effect = lower value 0.944 | locus YER015W, strain faa2, stronger effect = lower value 0.994 | locus YER016W, strain bim1, stronger effect = lower value 0.99 | locus YER110C, stronger effect = lower value 0.991 | locus YER111C, strain swi4, stronger effect = lower value 0.998 | locus YER155C, strain BEM2 (second series), stronger effect = lower value 0.961 | locus YER155C, strain BEM2, stronger effect = lower value 1.01 | locus YER167W, strain BCK2, stronger effect = lower value 1.01 | locus YFR010W, strain ubp6, stronger effect = lower value 1 | locus YGL078C, strain dbp3, stronger effect = lower value 1 | locus YGL086W, strain mad1, stronger effect = lower value 0.997 | locus YGL167C, strain pmr1, stronger effect = lower value 0.984 | locus YGL173C, strain kem1, stronger effect = lower value 0.997 | locus YGL227W, strain vid30, stronger effect = lower value 0.991 | locus YGL240W, strain doc1, stronger effect = lower value 0.981 | locus YGL248W, strain PDE1, stronger effect = lower value 1.02 | locus YGL253W, strain hxk2, stronger effect = lower value 1.01 | locus YGR078C, strain PAC10, stronger effect = lower value 1.01 | locus YGR135W, strain pre9, stronger effect = lower value 0.982 | locus YGR229C, strain SMI1, stronger effect = lower value 1.02 and 1.04 | locus YGR252W, strain gcn5, stronger effect = lower value 0.904 | locus YHR013C, strain ard1, stronger effect = lower value 0.953 | locus YHR027C, strain rpn1, stronger effect = lower value 0.991 | locus YHR030C, strain SLT2, stronger effect = lower value 1.01 and 0.978 | locus YHR079C, strain IRE1 (second series), stronger effect = lower value 0.994 | locus YHR079C, strain IRE1, stronger effect = lower value 0.991 | locus YHR094C, strain hxt1, stronger effect = lower value 1 | locus YHR129C, strain ARP1, stronger effect = lower value 1.01 | locus YHR142W, strain chs7, stronger effect = lower value 1 | locus YHR200W, strain rpn10, stronger effect = lower value 1.01 | locus YIL066C, strain RNR3, stronger effect = lower value 1 | locus YIL073C, strain SPO22, stronger effect = lower value 1 | locus YIL125W, strain kgd1, stronger effect = lower value 0.995 | locus YIR030C, strain dcg1, stronger effect = lower value 1 | locus YJL092W, strain hpr5, stronger effect = lower value 1.01 | locus YJL095W, strain BCK1 (second series), stronger effect = lower value 0.992 | locus YJL095W, strain BCK1, stronger effect = lower value 1 and 0.974 | locus YJL115W, strain asf1, stronger effect = lower value 0.987 | locus YJL129C, strain trk1, stronger effect = lower value 0.974 | locus YJL134W, strain LCB3, stronger effect = lower value 1.01 | locus YJL154C, strain vps35, stronger effect = lower value 0.995 | locus YJL164C, strain tpk1, stronger effect = lower value 0.987 | locus YJL166W, strain qcr8, stronger effect = lower value 0.984 | locus YJL168C, strain set2, stronger effect = lower value 1 | locus YJL187C, strain SWE1 (second series), stronger effect = lower value 1.01 | locus YJL187C, strain SWE1, stronger effect = lower value 0.99 | locus YJR043C, strain POL32, stronger effect = lower value 0.992 | locus YJR066W, strain TOR1, stronger effect = lower value 0.96
